Hit rate of the full screen: of about 48,000 compounds, about 13,000 (27%) showed an effect of 50% or more. The list shows a part of the results.

The experiment relates to Wolbachia pipientis. Description: Anti-Wolbachia Cell-Based Screen. Format: functional. The arrangement: scale not given: in the data most compounds retested in dose-response had high values. As to conditions: 5 µM.
On to `CS(=O)(=O)c1ccc(NC(=O)CSC(F)(F)F)cn1`, for which the “Percent Effect” value is reported as 0.5317%.
As for `O=C(c1cccs1)N1CCOCC2(C1)CN(c1ccccc1)C(=O)CO2` (stereo unspecified), the figure is 85.77%; as for `CCNc1nnc(SCC(=O)N2CCN(Cc3ccc(Cl)s3)CC2)s1`, -3.982%.
`O=C1CSCN1Cc1nc(-c2ccc(N3CCCCC3)cc2)no1`: the “Percent Effect” value is given as -5.803%.
`Cn1cc(C2CC(=O)NC23CCN(C(=O)c2cccnc2)CC3)cn1.O=C(O)C(F)(F)F` (stereo unspecified): the “Percent Effect” value is recorded as 11.55%.
As for `Cc1noc(C)c1C(C)NC(=O)N1CCC(NC(=O)c2ccsc2)CC1` (stereo unspecified), the figure is -3.825%; as for `COCCOc1ccccc1CNCc1c(C)nn(C)c1N(C)C`, 3.924%; as for `N#CCCN(Cc1ccco1)C(=O)Cc1ccc(-n2cnnn2)cc1`, -12.81%.
On to `CN1CCC(NC(=O)c2cc(Cl)cc(Br)c2O)C1=O` (stereo unspecified), for which the “Percent Effect” value turned out to be 99.64%.
Consider `COc1ccccc1OCC(=O)NS(=O)(=O)c1ccc(Cl)cc1F`, for which the “Percent Effect” value is given as 6.198%.
To `Cc1cc(C)c2c(c1)C1(CC(=O)Nc3c1cnn3C(C)C)C(=O)N2` (stereo unspecified) belongs -4.592%; to `N#CC1C(=O)Nc2c(cnn2C2CCCC2)C12CCCCC2` (stereo unspecified), 30.08%.
To `CCc1nnc2n1CCN(C(=O)c1csc(-c3cnn(C)c3)n1)C2` belongs -10.57%.
For `CCC(C)N(C)C(=O)Nc1ccc(N2CCSCC2)cc1C` (stereo unspecified), the “Percent Effect” value is given as -11.87%.
To `CNC(=O)[C@@H](c1ccccc1OC)N1CCC[C@H]1C(=O)NCCN(C)C.Cl.Cl` belongs -2.091%; to `Cc1noc(-c2ccc(N3CCC[C@H]3CO)nc2)n1`, 4.962%; to `Cc1cccnc1NC(=O)c1ccc(-n2cncn2)nn1`, -9.23%.
As for `COCC(=O)N1CC[C@H]2C[C@@H](c3nnc(C4CC4)o3)O[C@@H]2C1`, the figure is -4.608%.
As for `O=C(O)C(F)(F)F.O=C([C@H]1CCCO1)N1CCCC2(CCN(Cc3ccncc3)C2=O)C1` (stereo partly specified), the figure is 14.29%; as for `CN(C)CCCNC(=O)c1ccccc1NC(=O)c1cc(Cl)ccc1Cl`, 87.51%.
Take `CS(=O)(=O)N1CC[C@H]2O[C@H](C(=O)NCCc3ccccn3)CC[C@H]21.O=C(O)C(F)(F)F`: the “Percent Effect” value is 2.249%.
With `CN(C)C1CCN(C(=O)c2cc(-c3ccn(C)n3)n3ccccc23)CC1.O=C(O)C(F)(F)F`, the “Percent Effect” value turned out to be 86.54%.
As for `CCc1ccc(S(=O)(=O)N2CCCC3(CCCN3S(C)(=O)=O)C2)cc1` (stereo unspecified), the figure is 114.6%; as for `O=C(Nc1cn[nH]c1)N(CCO)C1CCc2ccccc21` (stereo unspecified), 3.342%.
In the case of `COCCN(C)C(=O)c1ccc(OC)cc1O`, the “Percent Effect” value came to -1.632%.
For the molecule `COc1ccc(C(=O)NCCCNc2ncccn2)cc1F`, the “Percent Effect” value is -6.702%.
To `CCCN1CCC(Nc2cc(-c3ccccc3)ccc2OC)CC1` belongs 9.804%; to `O=C(CCOCC(F)(F)F)NS(=O)(=O)c1cccnc1`, 3.556%.
For the molecule `COc1ccc(-n2ccc(C(=O)NCCN3CCCCC3C)n2)cc1` (stereo unspecified), the “Percent Effect” value came to -3.568%.
In the case of `Cc1ccc(S(=O)(=O)NCC2CNCCOC2)cc1Cl` (stereo unspecified), the “Percent Effect” value is listed as -1.884%.
As for `Cc1cn2c(n1)CCC(NC(=O)c1ccc(CS(C)(=O)=O)cc1)C2` (stereo unspecified), the figure is 1.181%.
Regarding `COc1cccc(C(=O)NS(=O)(=O)c2cccc(C#N)c2)c1OC`, the “Percent Effect” value is listed as -1.089%.
On to `O=C(NCC1CC1)C1CN(Cc2cccs2)Cc2ccnn2C1` (stereo unspecified), for which the “Percent Effect” value turned out to be 124.8%.
To `COc1cccc(OCCNS(C)(=O)=O)c1` belongs 78.58%; to `COCc1cccc(NS(=O)(=O)c2cc(C(=O)O)cs2)c1`, -2.674%.
Consider `Cn1cc(C(=O)NCc2cn3c(n2)CN(Cc2ccccn2)CC3)cn1.O=C(O)C(F)(F)F.O=C(O)C(F)(F)F`, for which the “Percent Effect” value stood at 1.361%.
As for `CCc1ncc2c(n1)CN(Cc1cccc3c1OCCO3)CC2`, the figure is -19.5%; as for `CC(c1cccnc1)N(C)C(=O)NCCOc1ccc(C#N)cc1` (stereo unspecified), 102.9%.
As to `CO[C@H]1CNC[C@@H]1NC(=O)c1cc(C)nc2ccc(C)cc12`, the “Percent Effect” value is listed as -4.766%.
As to `Cc1ncsc1C(=O)OCCN1CCCCCC1=O`, the “Percent Effect” value came out at 115.8%.
As for `O=C(O)c1csc(S(=O)(=O)N2CCN(Cc3ccc(Cl)cc3)CC2)c1`, the figure is 3.67%; as for `CCCN(CCOC)C(=O)c1cc(Cn2c(C)nc3ccccc32)[nH]n1`, 142.8%.
For `O=C(O)CN1CCC(c2ccccc2)CC1`, the “Percent Effect” value worked out at -2.297%.
To `CC(=O)c1cccc(OCCCC(=O)N(C)CC(N)=O)c1` belongs -6.7%; to `Cc1ccc(-c2nc(CC(=O)NCC3CCCN(C(C)C)C3)cs2)o1` (stereo unspecified), 19.88%.
Turning to `CC(=O)Nc1ccc(CNC2COc3c2ccc(C)c3C)cc1` (stereo unspecified), the “Percent Effect” value is reported as -7.711%.
To `c1cnc(N2CCc3onc(CN4CCCC4)c3C2)cn1` belongs 88.59%; to `Cc1nc(-c2ccc(CC(=O)N3CCN(C(=O)C4CC4)CC3)cc2)cs1`, 16.03%; to `Cc1nc(CN(C)C(=O)Nc2cccc(C)c2C)no1`, 98.94%.
For the molecule `COCCn1cncc1CN1CCCC(C(=O)Cc2ccccc2)C1` (stereo unspecified), the “Percent Effect” value is given as -2.141%.
As for `Cc1cc(C)nc(Nc2cccc(C3CCCN(C(C)C)C3)n2)n1` (stereo unspecified), the figure is 76.23%.
As for `CC(C)OCCC(=O)Nc1cccc(N2CCN(CC3CC3)CC2)c1`, the figure is -21.21%; as for `Fc1ccc(CNCCn2cccn2)cc1F`, -6.914%.
To `O=C(Cn1nc(C(F)(F)F)c(Br)c1C1CC1)N1CCOCC1` belongs 103.1%.
For the molecule `Cc1oncc1C(=O)N[C@@H]1CN(c2ncccn2)C[C@@H]2CCCO[C@@H]21.O=C(O)C(F)(F)F`, the “Percent Effect” value was -3.566%.
As to `Cn1c(CCNc2nccnc2C#N)nc2cc(Cl)ccc21`, the “Percent Effect” value was found to be -1.88%.

For the origin of these results see ChEMBL document CHEMBL3988442, “University of Dundee, Small-Polar-MMV Screening Library” (2021).
